Test results reported in PubChem BioAssay (NCATS).
Records with an inconclusive call do not appear. Where a call stands in place of a potency, no number is given. Active and inactive are the calls of the source. Calls follow the shape of the dose curve; as a rule, active = well fitted inhibition curve with a large enough effect; inconclusive = small, poorly fitted or top-dose-only effect; inactive = flat fitted curve, though single readings scatter.
Potency is read from the fitted curve at half-maximal effect.

Each molecule was assayed on Zika virus NS2B-NS3 protease (assay: Primary screen GU AMC qHTS for Zika virus inhibitors (AID 1347154; also: nearly all actives have a fitted effect of over 70% in size)). Settings: Zika NS2B-NS3 unlinked protease, AMC fluorogenic substrate; series mostly up to 54.1 µM.
Source text: Avindra Nath, Ph.D., National Institute of Neurological Disorders and Stroke (NINDS), Bethesda, MD
Radhakrishnan Padmanabhan, Ph.D., Georgetown University (GU), Washington D.C.
Zika Virus causes congenital defects, including microcephaly and is associated with Guillain-Barre syndrome, eningoencephalitis and myelitis in infected adult. […] Using a target-based approach, we hope to establish a screening paradigm to uncover novel, cell-active NS2B-NS3 protease (Zika Virus) specific inhibitors from NCATS' collection of small molecules using qHTS.
Early Translation Branch (ETB)
National Center for Advancing Translational Sciences (NCATS), Rockville, MD
National Institute of Health (NIH), Bethesda, Maryland
Padmanabhan lab provided the NS2B hydrophilic domain and NS3 protease domain in a noncovalent complex used for the unlinked assay. Control compound aprotinin is obtained from Thermo Scientific (#78432; Waltham, Massachusetts). NS2B-NS3 AMC substrate (Bz-Nle-Lys-Arg-Arg-AMC; Nle-KRR-AMC) purchased from Bachem (#I-1995; Torrance, CA). Ac-VKTGKR-AMC purchased from Genscript or Bachem, Ac-FAAGKR-AMC purchased from Genscript, Ac-GLVKRR-AMC purchased from Genscript, Ac-LKKR-AMC purchased from Genscript.
GU AMC unlinked NS2B-NS3 protease qHTS protocol
Briefly, 3 microL of Zika virus unlinked NS2B-NS3 protease (25 nM for linked final concentration), in assay buffer (10 mM Tris-HCl pH 8.0 with 0.01% Tween 20) was dispensed into a 1,536-well solid-bottom black plate (Greiner Bio One, Monroe, NC). […] Plates were then read immediately on a ViewLux High-throughput CCD imager (PerkinElmer, Waltham, MA) equipped with standard UV fluorescence optics (340(30) nm excitation, 450(20) nm emission) then incubated (room temperature, protected from light) for 15 minutes (~20% conversion). The change in fluorescence intensity over the 15-minute reaction period was normalized against no-inhibitor and no-enzyme controls and the resulting percent inhibition data were fitted to a 4-parameter Hill equation. Aprotinin was used as the intraplate control.
`Cn1cc(-c2ccncc2)c(-c2ccc(OCc3ccc4ccccc4n3)cc2)n1` was tested, and the Potency was “inactive”.
In the case of `CC1(C)OC2=C(C(=O)c3ccccc3C2=O)[C@H](NCc2ccccc2)[C@H]1O`, the Potency is reported as “inactive”.
For `C[C@@H](Oc1cc(-n2cnc3ccc(CN4CCN(C)CC4)cc32)sc1C(N)=O)c1ccccc1C(F)(F)F`, the Potency was “inactive”.
In the case of `COc1cc(C(=O)NS(=O)(=O)c2ccccc2C)ccc1Cc1cn(C)c2ccc(NC(=O)OC3CCCC3)cc12`, the Potency is reported as 12.6 µM (active).
In the case of `CC(=O)SC[C@@H](C)C(=O)N1CCC[C@H]1C(=O)N[C@@H](Cc1ccccc1)C(=O)O`, the Potency is reported as “inactive”.
With `CC(=O)OCC(=O)[C@@]1(O)[C@H](C)C[C@H]2[C@@H]3C=C(C)C4=Cc5c(cnn5-c5ccccc5)C[C@]4(C)[C@@H]3[C@@H](O)C[C@@]21C` the Potency was “inactive”.
`O=C(NCCS(=O)(=O)c1ccc(C(F)(F)F)cn1)c1ccc(Cl)cc1` was tested, and the Potency was “inactive”.
In the case of `COc1cc(C(=O)N2CCC(N3CCN(C)CC3)CC2)ccc1Nc1ncc2c(n1)N(C)c1ccccc1C(=O)N2C`, the Potency is reported as “inactive”.
With `CCc1c2c(nc3ccc(O)cc13)-c1cc3c(c(=O)n1C2)COC(=O)[C@]3(O)CC` the Potency was “inactive”.
In the case of `O=C(Cc1ccc(-c2ccc(OCCN3CCOCC3)cc2)cn1)NCc1ccccc1`, the Potency is reported as “inactive”.
With `COc1ccc(C(=O)CC2(O)C(=O)Nc3c(Cl)ccc(Cl)c32)cc1` (stereo not given) the Potency was “inactive”.
With `CC[C@H](CO)Nc1nc(NCc2ccccc2)c2ncn(C(C)C)c2n1` the Potency was “inactive”.
In the case of `C=CC(=O)Nc1cc2c(Nc3ccc(F)c(Cl)c3)ncnc2cc1OCCCN1CCOCC1`, the Potency is reported as “inactive”.
In the case of `Cc1cccc(C=NNc2cc(N3CCOCC3)nc(OCCc3ccccn3)n2)c1`, the Potency is reported as “inactive”.
`CC(C)(C)c1cc(C(C)(C)C)c(NC(=O)c2c[nH]c3ccccc3c2=O)cc1O` was tested, and the Potency was “inactive”.
In the case of `COc1cc(=C2C=c3ccccc3=N2)[nH]c1=Cc1[nH]c(C)cc1C`, the Potency is reported as “inactive”.
`O=c1[nH]c(=O)n(C2CCCO2)cc1F` (stereo not given) was tested, and the Potency was “inactive”.
`COc1cc2nccc(Oc3ccc(NC(=O)C4(C(=O)Nc5ccc(F)cc5)CC4)cc3)c2cc1OC` was tested, and the Potency was “inactive”.
With `CC(C)=CCCC(C)=CCCC(C)=CCSc1ccccc1C(=O)O` the Potency was 13.6 µM (active).
For `Cc1nc(N)ncc1-c1nc(N2CCOCC2)c2sc(C(C)(C)O)cc2n1`, the Potency was “inactive”.
In the case of `c1ccc2c(CCNc3ccc(Nc4ccncc4)cc3)c[nH]c2c1`, the Potency is reported as “inactive”.
In the case of `Cn1c2ccccc2c2c3c(c4c5ccccc5n(CCC#N)c4c21)CNC3=O`, the Potency is reported as “inactive”.
`Cc1c(NC(=O)OC[C@@H]2COCCN2)cn2ncnc(Nc3ccc4c(cnn4Cc4cccc(F)c4)c3)c12` was tested, and the Potency was “inactive”.
With `C[C@@]12O[C@@H](C[C@]1(O)CO)n1c3ccccc3c3c4c(c5c6ccccc6n2c5c31)CNC4=O` the Potency was 21.5 µM (active).
In the case of `Cn1c(CNc2ccc(C(=N)N)cc2)nc2cc(C(=O)N(CCC(=O)O)c3ccccn3)ccc21`, the Potency is reported as “inactive”.
`Nc1ccccc1NC(=O)c1ccc(CNC(=O)OCc2cccnc2)cc1` was tested, and the Potency was “inactive”.
For `CNC(=O)c1ccccc1Nc1nc(Nc2ccc(N3CCOCC3)cc2OC)ncc1Cl`, the Potency was “inactive”.
For `CC(C)c1cnn2c(NCc3ccccc3)cc(N[C@@H](CO)[C@H](O)CO)nc12`, the Potency was “inactive”.
In the case of `CCOc1ccccc1OCCNC(C)Cc1ccc(OC)c(S(N)(=O)=O)c1` (stereo not given), the Potency is reported as “inactive”.
With `CC(C)(O)CCc1ccc(OCc2cc(-c3cccc(OC(F)F)c3)c3ncccc3c2)cc1` the Potency was “inactive”.
For `CN1CCN(c2cc(C(=O)Nc3ccc4c(c3)-c3c(c(C(N)=O)nn3-c3ccc(F)cc3)CC4)c(Cl)cn2)CC1`, the Potency was “inactive”.
In the case of `O=C(c1ccc(Nc2nccc(-c3cc4ccccc4s3)n2)cc1)N1CCC(N2CCCC2)CC1`, the Potency is reported as “inactive”.
For `CCCCc1nc2cc(C=CC(=O)NO)ccc2n1CCN(CC)CC`, the Potency was “inactive”.
With `O=C(c1cncc(Br)c1)N1CCC(N2CCCC2)CC1` the Potency was “inactive”.
With `CC(C)(C)c1cc(NC(=O)Nc2ccc(-c3cn4c(n3)sc3cc(OCCN5CCOCC5)ccc34)cc2)no1` the Potency was “inactive”.
For `Cc1cc(N2CCOCC2)cc2[nH]c(-c3c(NC[C@@H](O)c4cccc(Cl)c4)cc[nH]c3=O)nc12`, the Potency was 17.1 µM (active).
`COCCOc1ccc2c(c1)ncn2-c1ccc2cccc(N3CCC(N)CC3)c2n1` was tested, and the Potency was “inactive”.
`CN(c1ncccc1CNc1nc(Nc2ccc3c(c2)CC(=O)N3)ncc1C(F)(F)F)S(C)(=O)=O` was tested, and the Potency was “inactive”.
`CC[C@@H]1C(=O)N(C)c2cnc(Nc3ccc(C(=O)NC4CCC(N5CCN(CC6CC6)CC5)CC4)cc3OC)nc2N1C(C)C` (stereo not given in full) was tested, and the Potency was “inactive”.
In the case of `Nc1nc(-c2nn(Cc3ccccc3F)c3ncccc23)nc(N)c1N1CCOCC1`, the Potency is reported as “inactive”.
